For 87 compounds, inhibition results are on record in PubChem BioAssay AID362 (NMMLSC, 2006).

Screen size: about 4,300 compounds; about 60 (1%) were called active. Many of the other results were omitted from the sample, so actives are more common in it than they were. Unmarked numbers belong to inactive results.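 How the source made its calls: active means inhibition of labelled peptide binding to the formyl peptide receptor of at least 65%; inactive means the rest.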

The target in the experiment is fMet-Leu-Phe receptor (Homo sapiens) (UniProt P21462). The experiment can be described thus: FPR binders displacing fluorescent formyl peptide, primary screen, U937-FPR cells, fMLFK-FITC, flow cytometry (AID 362).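 On inhibition: plate controls were buffer control wells for no effect and unlabeled fMLFF blocking peptide for full effect; higher means less cell fluorescence so more probe displaced.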 The following applies: fMLFK-FITC displacement; active compounds read high, concentration not given here. For orientation: In flow cytometry, cells or beads pass a laser one at a time.
fMet-Leu-Phe receptor (Homo sapiens), sequence (P21462 whole entry, looked up): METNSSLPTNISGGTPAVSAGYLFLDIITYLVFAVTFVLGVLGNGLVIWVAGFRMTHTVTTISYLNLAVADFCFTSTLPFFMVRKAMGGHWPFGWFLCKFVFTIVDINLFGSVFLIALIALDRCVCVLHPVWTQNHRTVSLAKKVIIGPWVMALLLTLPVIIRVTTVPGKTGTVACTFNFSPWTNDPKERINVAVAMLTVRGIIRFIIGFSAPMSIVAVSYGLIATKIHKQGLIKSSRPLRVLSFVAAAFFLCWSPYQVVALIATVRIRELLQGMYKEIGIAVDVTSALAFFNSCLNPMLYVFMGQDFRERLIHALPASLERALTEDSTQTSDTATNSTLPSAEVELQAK
As a reminder, the inhibition is the relative decrease from the control value, in per cent. `COc1cccc(C(=O)Oc2ccc(C(C3=C(O)CC(C)(C)CC3=O)C3=C(O)CC(C)(C)CC3=O)cc2OC)c1`: the inhibition was 86.9% (active).

With `COC(=O)C1C(=O)C2=C(CC1C)NC(C)=C(C(=O)OCCOC(C)C)C2c1ccc(N(C)C)cc1` (configuration not stated), the inhibition is 79.4% (active).

For the compound `CN1C(=O)NC(c2cccc([N+](=O)[O-])c2)C2=C1CC(C)(C)CC2=O` (configuration not stated), the inhibition result was “inactive”.

Take `COc1ccc(C2/C(=C(/O)c3ccc(C)cc3)C(=O)C(=O)N2CC(C)C)c(OC)c1` (configuration not stated): the inhibition was 52.9%.

As for `O=C(CSc1c2c(nc3ccccc13)CCCC2)Nc1ccc2c(c1)OCCO2`, the inhibition entry was “inactive”.

For `CC1=C(C(=O)OC2CCCCC2)C(c2ccc(Cl)c([N+](=O)[O-])c2)C2=C(CCCC2=O)N1` (configuration not stated), the inhibition entry is “inactive”.

For `CC1(C)CC(=O)C(C(c2cccc(OCc3ccccc3)c2)C2C(=O)CC(C)(C)CC2=O)C(=O)C1`, the inhibition is 91.9% (active).

Regarding `CCOc1ccc2c(=O)c(Oc3ccccc3)c(C(F)(F)F)oc2c1`, the inhibition entry was “inactive”.

Take `CCOc1ccccc1C(=O)NC1(C(F)(F)F)C(=O)Nc2c1c(=O)[nH]c(=O)n2-c1ccccc1` (configuration not stated): the inhibition was 63.1%.

For the compound `CC(C)C(C(=O)O)n1c(O)c(C2=c3cc(Br)ccc3=NC2=O)sc1=S` (configuration not stated), the inhibition is 95.3% (active).

Regarding `CCOC(=O)c1c(NC(=O)C2CCCCC2C(=O)O)sc2c1CCC(C(C)(C)CC)C2` (configuration not stated), the inhibition was 21%.

Take `N#CC1=C(SCC(=O)Nc2ccc(F)cc2)NC(=O)C(C#N)C12CCCCC2` (configuration not stated): the inhibition was 15.5%.

Take `CCOc1ccccc1C(=O)NC1(C(F)(F)F)C(=O)Nc2c1c(=O)[nH]c(=O)n2-c1ccc(C)cc1` (configuration not stated): the inhibition was 65.3% (active).

On to `CCOC(=O)C1CCC(CN(Cc2cccc(Br)c2)S(=O)(=O)c2cccc(C(F)(F)F)c2)CC1` (configuration not stated), for which the inhibition result is “inactive”.

In the case of `CC(C)CN(CC(C)C)S(=O)(=O)c1ccc(C(=O)Nc2cccc(-c3nc4ccccc4[nH]3)c2)cc1`, the inhibition is 4.7%.

For `COc1ccc(/C=C2/CCCC3=C2OC(N)=C(C#N)C3c2ccc(OC)c(OC)c2)cc1OC` (configuration not stated), the inhibition entry is “inactive”.

As to `CCOC(=O)c1cc2c(=O)n3ccccc3nc2n(CC(C)C)c1=NC(=O)c1ccccc1OCC`, the inhibition entry is “inactive”.

Turning to `Cc1cc(NC(=O)CSc2nc3ccccc3c(=O)n2CC2CCC(C(=O)NCCc3ccccc3)CC2)no1` (configuration not stated), the inhibition result is “inactive”.

For `CCCCCCc1cc2c3c(c(=O)oc2cc1OCC(C)=O)CCC3`, the inhibition is 5.4%.

Consider `COc1cc(C2C(C(=O)OC3CCCCC3)=C(C)NC3=C2C(=O)CCC3)cc(Cl)c1O` (configuration not stated), for which the inhibition was 24.3%.

With `COCCOC(=O)C1=C(C)NC2=C(C(=O)C(C(=O)OC)C(C)C2)C1c1ccc(N(C)C)cc1` (configuration not stated), the inhibition is 64%.

Regarding `CCOC(=O)C1=C(C)C2C3C(=O)N(c4cccc5ccccc45)C(=O)C3C1(C)C1C(=O)N(c3cccc4ccccc34)C(=O)C21` (configuration not stated), the inhibition was 13.4%.

For `COc1c(O)ccc(C2Nc3ccc4ccccc4c3C3=C2C(=O)CC(C)(C)C3)c1[N+](=O)[O-]` (configuration not stated), the inhibition is 15.3%.

Take `CCCN(CCC)Cc1c(O)ccc2c(=O)c(Oc3cc(C)cc(C)c3)c(C(F)(F)F)oc12`: the inhibition is 17.9%.

On to `CCOc1ccc(C2C(C(=O)OC(C)C)=C(C)NC3=C2C(=O)C(C(=O)OC)C(C)C3)cc1` (configuration not stated), for which the inhibition is 13.6%.

`CCCCc1cc(=O)oc2cc(OCC(=O)OCC)c(Cl)cc12`: the inhibition result is “inactive”.

For `CC(=O)N1CCCc2cc(S(=O)(=O)NC(C(=O)Nc3nc4ccc(C)cc4s3)C(C)C)ccc21` (configuration not stated), the inhibition entry was “inactive”.

With `CCOc1ccccc1C1C2=C(CC(C)(C)CC2=O)Nc2nc(C(F)(F)F)nn21` (configuration not stated), the inhibition was 14.1%.

Consider `O=C(O)C12CC3CC(C1)CC(n1cnc([N+](=O)[O-])n1)(C3)C2`, for which the inhibition result is “inactive”.

For `C=C(C)Cn1c(SCC(=O)c2ccccc2)nc2c(c1=O)C1(CCCC1)Cc1ccccc1-2`, the inhibition result is “inactive”.

With `CC1(C)CC(=O)C(C(c2ccc(Br)cc2)C2C(=O)CC(C)(C)CC2=O)C(=O)C1`, the inhibition was 74.7% (active).

On to `CCCCCOC(=O)c1cccc(N2C(=O)C3C4CCC(C4)C3C2=O)c1` (configuration not stated), for which the inhibition entry is “inactive”.

With `CC1(C)C2([N+](=O)[O-])CN3CC1([N+](=O)[O-])CN(C2)C3C(O)C(O)C(O)C(O)CO` (configuration not stated), the inhibition result was “inactive”.

Regarding `CCc1cc2c(=O)c(-c3nc4ccccc4n3C)c(C(F)(F)F)oc2cc1O`, the inhibition entry is “inactive”.

In the case of `CC(C)Cn1cc(C(=O)N2CCN(C(=O)c3ccco3)CC2)c2c3ccccc3n(C)c2c1=O`, the inhibition is 4%.

Take `Cc1ccc(C(=O)C2=C(N)OC3=C(C(=O)CC(C)(C)C3)C2c2ccccc2Cl)cc1` (configuration not stated): the inhibition result was “inactive”.

On to `CCOCCOC(=O)C1=C(C)NC2=C(C(=O)C(C(=O)OC)C(C)C2)C1c1ccc(N(C)C)cc1` (configuration not stated), for which the inhibition was 31.5%.

As for `COc1cc(C2NC(=O)NC(C)=C2C(=O)OC2CCCCCC2)ccc1O` (configuration not stated), the inhibition entry is “inactive”.

Regarding `COc1ccc(OC)c(NC(=O)C(C(C)C)N2C(=O)c3ccccc3C2=O)c1` (configuration not stated), the inhibition is 27.7%.

With `COc1cc2c(C(=O)NCCc3ccc(Cl)cc3)cn(CC(C)C)c(=O)c2cc1OC`, the inhibition result was “inactive”.

For the compound `CCCc1cc2c(=O)c(-c3ccc(C(=O)OCC)o3)c(C(=O)OCC)oc2cc1OC(C)=O`, the inhibition is 96% (active).

As for `CCOC(=O)c1ccc(-c2c(C(F)(F)F)oc3cc(O)c(CC)cc3c2=O)o1`, the inhibition is 79.1% (active).

In the case of `CCCOC(=O)c1c(NC(=O)C2CCCCC2C(=O)O)sc2c1CCC2` (configuration not stated), the inhibition was 47.3%.

`CSc1nc(OCC(=O)c2ccc(Cl)cc2)c2c3c(sc2n1)CCCC3`: the inhibition entry was “inactive”.

On to `CCCOC(=O)c1c(NC(=O)C2CCCCC2C(=O)O)sc(C)c1-c1ccc(F)cc1` (configuration not stated), for which the inhibition was 17.2%.

Take `CCOC(=O)C1CCC(CN(Cc2ccc(Cl)cc2)S(=O)(=O)c2ccc([N+](=O)[O-])cc2)CC1` (configuration not stated): the inhibition entry is “inactive”.

In the case of `COc1ccc(OC)c(C2/C(=C(\O)c3ccc(F)cc3)C(=O)C(=O)N2CCCCCC(=O)O)c1` (configuration not stated), the inhibition is 84.5% (active).

Consider `Cc1cc(NC(=O)C2CCCCC2C(=O)O)nn1Cc1ccc(Cl)cc1` (configuration not stated), for which the inhibition was 3%.

In the case of `CCCc1cc2c(=O)c(-c3nc(C)cs3)c(C)oc2cc1OC(C)=O`, the inhibition is 72.7% (active).

On to `CCOc1cc(C2C(C(=O)OC3CCCC3)=C(C)NC3=C2C(=O)C(C(=O)OC)C(C)C3)ccc1O` (configuration not stated), for which the inhibition is 15.5%.

As to `CCOc1ccc(C2C(C(=O)OC3CCCCC3)=C(C)NC3=C2C(=O)CCC3)cc1OC` (configuration not stated), the inhibition was 20.2%.

With `CCN(C(=O)c1ccc(F)cc1)c1ccc(C(O)(C(=O)OC)C(F)(F)F)cc1` (configuration not stated), the inhibition entry is “inactive”.

With `CC(C)C(C(=O)O)n1c(O)c(C2=c3ccccc3=NC2=O)sc1=S` (configuration not stated), the inhibition is 106% (active).

Take `COc1ccc(N(CC(=O)N2CC3CC(C2)c2cccc(=O)n2C3)S(=O)(=O)c2c(C)noc2C)cc1` (configuration not stated): the inhibition result was “inactive”.

For `CCCCCCOC(=O)C1=C(C)NC(=O)NC1c1cc(OC)c(O)c(OC)c1` (configuration not stated), the inhibition result is “inactive”.

In the case of `COc1ccc(CNC(=O)CCCCCn2c(SCC(=O)NCC3CCCO3)nc3cc4c(cc3c2=O)OCO4)cc1` (configuration not stated), the inhibition was 2.8%.

On to `CCCOC(=O)c1c(NC(=O)C2CCCCC2C(=O)O)sc2c1CCC(C)C2` (configuration not stated), for which the inhibition was 23.4%.

For `CCOc1cc(C2C(C(=O)OC3CCCCCC3)=C(C)NC3=C2C(=O)CC(C)(C)C3)cc([N+](=O)[O-])c1O` (configuration not stated), the inhibition was 40.2%.

Turning to `COc1ccc(N2C(=O)C3C4C=CC(C4)C3C2=O)cc1OC` (configuration not stated), the inhibition result was “inactive”.

With `CCOC(=O)C1=C(C)NC2=C(C(=O)C(C(=O)OC)C(C)C2)C1c1ccccc1OC(C)C` (configuration not stated), the inhibition was 10.1%.

In the case of `CCOC(=O)c1c(NC(=O)C2C3C=CC(CC3)C2C(=O)O)sc2c1CCCC2` (configuration not stated), the inhibition was 4.5%.

With `CCOC(=O)c1c(NC(=O)C2C3CCC(C3)C2C(=O)O)sc(C)c1-c1ccc(Cl)cc1` (configuration not stated), the inhibition was 45.9%.

`Cc1ccccc1C(=O)NC1(C(F)(F)F)C(=O)Nc2c1c(=O)[nH]c(=O)n2-c1ccc(F)cc1` (configuration not stated): the inhibition was 12.2%.

On to `CCCc1cc2c(=O)c(-c3ccc(C(=O)OCC)o3)coc2cc1OC(C)=O`, for which the inhibition was 16.9%.

Consider `CC(=O)Oc1ccc(C2Nc3c(C(=O)O)ccc([N+](=O)[O-])c3C3C=CCC32)cc1` (configuration not stated), for which the inhibition entry is “inactive”.

Turning to `CCC(C)(C)C1CCc2c(sc(NC(=O)C3CCCCC3C(=O)O)c2C(=O)OC)C1` (configuration not stated), the inhibition is 80.5% (active).

Regarding `CCOc1ccc(CCNC(=O)c2cn(CC(C)C)c(=O)c3cc(OC)c(OC)cc23)cc1OCC`, the inhibition entry is “inactive”.

In the case of `CC(C)C(C(=O)Nc1nccs1)N1C(=O)c2ccccc2C1=O` (configuration not stated), the inhibition was 17.3%.

Turning to `CCOc1ccccc1C(=O)NC1(C(F)(F)F)C(=O)Nc2c1c(=O)[nH]c(=O)n2-c1ccc(F)cc1` (configuration not stated), the inhibition is 75.2% (active).

As for `CC1=C(C)C/S(=N\S(=O)(=O)c2ccccc2)N(S(=O)(=O)c2ccccc2)C1` (configuration not stated), the inhibition is 103% (active).

As to `CCOC(=O)CSc1nc2ccccc2c(=O)n1CC1CCC(C(=O)NCCc2ccccc2)CC1` (configuration not stated), the inhibition result is “inactive”.

As to `CCCN(CCC)Cc1c(O)ccc2c(=O)c(Oc3ccc(OC)cc3)c(C(F)(F)F)oc12`, the inhibition entry was “inactive”.

In the case of `CCCOc1cc(OCCC)c2c3c(c(=O)oc2c1)CCCC3`, the inhibition is 7.1%.

As to `CC(C)CCn1c(CN2CCN(C(c3ccccc3)c3ccccc3)CC2)nc2c1c(=O)n(C)c(=O)n2C`, the inhibition entry is “inactive”.

Turning to `COc1ccc2nc(NC(=O)C(NS(=O)(=O)c3ccc4c(c3)CCN4C(C)=O)C(C)C)sc2c1` (configuration not stated), the inhibition entry was “inactive”.

For `COc1ccccc1C1/C(=C(\O)c2ccc(F)cc2)C(=O)C(=O)N1CCCCCC(=O)O` (configuration not stated), the inhibition was 11.2%.

Turning to `Cc1ccc(C2C3=C(CC(C)(C)CC3=O)Nc3[nH]n(-c4ccccc4)c(=O)c32)cc1` (configuration not stated), the inhibition was 65.6% (active).

`O=C(O)c1cccc2c1NC(C(=O)O)C1CC=CC21` (configuration not stated): the inhibition was 4.5%.

Turning to `CCOc1cc2oc(C(F)(F)F)c(Oc3ccccc3)c(=O)c2cc1CC`, the inhibition was 27.9%.

Turning to `CCOc1ccc2c(c1)C(C)=CC(C)(C)N2C(=O)C(C)N1C(=O)c2ccccc2C1=O` (configuration not stated), the inhibition result is “inactive”.

Turning to `COc1ccccc1-c1c(C(F)(F)F)oc2cc(OC(=O)C(C)C)ccc2c1=O`, the inhibition is 92% (active).

`COc1ccc(N2C3=C(C(=O)CC(C)(C)C3)C(c3ccc(F)cc3)C3=C2CC(C)(C)CC3=O)c(OC)c1`: the inhibition entry is “inactive”.

`CCCCOc1cc(OCCCC)c2c3c(c(=O)oc2c1)CCCC3`: the inhibition result is “inactive”.

Consider `CCOC(=O)C(CC)Oc1ccc2c3c(c(=O)oc2c1C)CCC3` (configuration not stated), for which the inhibition entry is “inactive”.

Take `O=C(O)CSc1nc(-c2ccccc2)nc2c1CCCC2`: the inhibition result is “inactive”.

For `O=C(CCCCCn1c(SCC(=O)NCc2ccccc2)nc2ccccc2c1=O)NCc1ccco1`, the inhibition was 3.6%.

Turning to `CC(C)c1nnc(NC(=O)C(C(C)C)N2C(=O)c3ccccc3C2=O)s1` (configuration not stated), the inhibition was 36.6%.
